Measured values as given in PubChem BioAssay (Tox21).
Results filed as inconclusive are left out. The source made the active and inactive calls. The call rests on the fitted dose curve; in most records, active means well fitted curve in the direction sought with a large enough effect in the repeat runs; inconclusive means weak or mixed curves; inactive means no such curve, though single readings can be large; an effect the other way counts as inactive or inconclusive.

How the values were obtained:
[1] = Caspase-3/7 induction in HepG2 cells by small molecules, qHTS assay (AID 1346978); further: nearly all actives have a fitted effect of over 15% in size
Procedure, shortened: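 Caspase-3/7 induction was measured by Caspase-Glo 3/7 luminescence (30 min, room temperature) after a 17 hr compound exposure of wild-type HepG2 cells seeded at 2,000 per well and pre-incubated 5 hr.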

[2] = Caspase-3/7 induction in CHO-K1 cells by small molecules, qHTS assay (AID 1346980); further: nearly all actives have a fitted effect of over 15% in size
Procedure, shortened: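 Luminescent Caspase-Glo 3/7 read (30min, room temperature) quantified apoptosis induction. Cells were wild-type CHO-K1, treated with compound for 17hr at 37 C and 5% CO2.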

[3] = target: Nuclear receptor subfamily 1 group I member 2 (Homo sapiens) (UniProt O75469); assay: Human pregnane X receptor (PXR) small molecule agonists, qHTS assay (AID 1346982); further: nearly all actives have a fitted effect of over 35% in size; further: potency means the concentration at half of the fitted maximal effect
Chain of Nuclear receptor subfamily 1 group I member 2 (Homo sapiens) (O75469 whole entry, looked up): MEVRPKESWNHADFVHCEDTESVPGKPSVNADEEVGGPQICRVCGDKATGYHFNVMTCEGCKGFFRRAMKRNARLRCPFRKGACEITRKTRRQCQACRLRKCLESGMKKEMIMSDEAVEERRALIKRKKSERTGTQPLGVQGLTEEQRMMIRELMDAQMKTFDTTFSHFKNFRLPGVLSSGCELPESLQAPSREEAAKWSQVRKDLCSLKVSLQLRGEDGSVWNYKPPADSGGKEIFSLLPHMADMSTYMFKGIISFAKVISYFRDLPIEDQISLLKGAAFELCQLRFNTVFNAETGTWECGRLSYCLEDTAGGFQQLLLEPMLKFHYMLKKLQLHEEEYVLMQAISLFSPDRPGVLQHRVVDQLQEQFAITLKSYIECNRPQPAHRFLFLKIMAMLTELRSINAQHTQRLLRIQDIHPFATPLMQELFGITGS
Procedure, shortened: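 After plating in 5% charcoal-stripped FBS and a 5 hr rest, PXR-Luc HepG2 cells received compounds in DMSO. Following 24 hr at 37 C, ONE-Glo was added and light output read.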

[4] = target: Nuclear receptor subfamily 1 group I member 2 (Rattus norvegicus) (UniProt Q9R1A7); assay: Rat pregnane X receptor (rPXR) activation by small molecules, qHTS assay (AID 1346983); conditions: rPXR luciferase reporter cells, One-Glo luminescence, 24 h; max activation: active compounds read high; further: nearly all actives have a fitted effect of over 20% in size
Chain of Nuclear receptor subfamily 1 group I member 2 (Rattus norvegicus) (Q9R1A7 whole entry, looked up): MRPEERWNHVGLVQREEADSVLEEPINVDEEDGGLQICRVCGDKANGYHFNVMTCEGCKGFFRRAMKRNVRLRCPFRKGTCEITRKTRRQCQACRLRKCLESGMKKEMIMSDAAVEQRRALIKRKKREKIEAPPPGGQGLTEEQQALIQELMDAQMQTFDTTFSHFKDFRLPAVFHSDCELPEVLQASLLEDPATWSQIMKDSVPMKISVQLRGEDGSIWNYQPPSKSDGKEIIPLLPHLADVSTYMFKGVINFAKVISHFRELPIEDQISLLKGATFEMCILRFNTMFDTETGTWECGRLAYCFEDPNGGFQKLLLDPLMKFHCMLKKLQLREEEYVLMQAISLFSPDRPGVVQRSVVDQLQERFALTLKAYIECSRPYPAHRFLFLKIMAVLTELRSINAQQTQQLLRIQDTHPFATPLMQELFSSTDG
Procedure, shortened: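 Luminescent readout (One-Glo luciferase, 30 min room temperature) followed 24 hr compound treatment at 37 C of rPXR cells plated 2,000 per well and preincubated 5hr; qHTS format with compounds delivered in DMSO.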

[5] = target: Nuclear receptor subfamily 1 group I member 2 (Homo sapiens) (UniProt O75469); assay: CYP3A4 induction through human pregnane X receptor (PXR) by small molecules, qHTS assay (AID 1346984); further: nearly all actives have a fitted effect of over 40% in size; further: potency means the concentration at half of the fitted maximal effect
Procedure, shortened: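 Human PXR activation is tracked via CYP3A4 promoter-luciferase in DPX-2 (HepG2) cells. Compounds treat cells for 24hr at 37C, and luminescence is read after One-Glo.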

[6] = target: Nuclear receptor subfamily 1 group I member 2 (Homo sapiens) (UniProt O75469); assay: Human pregnane X receptor (PXR) activation by small molecules, qHTS assay (AID 1346985); further: nearly all actives have a fitted effect of over 40% in size; further: potency means the concentration at half of the fitted maximal effect
Procedure, shortened: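 DPX-2 cells (HepG2 co-transfected with a PXR response element and a CYP3A4-promoter luciferase construct) were seeded at 2,000 per well, rested 5 hr at 37C, then exposed to DMSO-dissolved compounds for 24 hr. Activation was read as luciferase luminescence.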

[7] = target: Cytochrome P450 2D6 (Homo sapiens) (UniProt P10635); assay: Cytochrome P450 Family 2 Subfamily D Member 6 (CYP2D6) small molecule antagonists: luciferase reporter qHTS assay (AID 1671196); further: nearly all actives have a fitted effect of over 50% in size; further: potency means the concentration at half of the fitted maximal effect
Chain of Cytochrome P450 2D6 (Homo sapiens) (P10635 whole entry, looked up): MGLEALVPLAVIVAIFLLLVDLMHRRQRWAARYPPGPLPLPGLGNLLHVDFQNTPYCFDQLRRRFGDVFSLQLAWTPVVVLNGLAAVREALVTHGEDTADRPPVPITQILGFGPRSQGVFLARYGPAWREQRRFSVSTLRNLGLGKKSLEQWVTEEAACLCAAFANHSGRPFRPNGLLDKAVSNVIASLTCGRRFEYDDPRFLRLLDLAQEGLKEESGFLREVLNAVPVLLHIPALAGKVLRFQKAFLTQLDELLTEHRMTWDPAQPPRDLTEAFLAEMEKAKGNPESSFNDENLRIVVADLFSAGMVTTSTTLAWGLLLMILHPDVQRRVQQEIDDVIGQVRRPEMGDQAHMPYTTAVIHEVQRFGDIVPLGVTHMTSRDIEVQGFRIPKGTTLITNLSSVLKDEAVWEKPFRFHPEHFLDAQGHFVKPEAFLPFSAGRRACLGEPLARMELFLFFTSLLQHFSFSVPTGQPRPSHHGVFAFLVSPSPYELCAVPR
Procedure, shortened: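 Quantitative HTS of Tox21 chemicals against CYP2D6 using a luminescent proluciferin substrate. After NADPH addition, 1 h room-temperature reaction; luminescence recorded 20 min post detection reagent.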

[8] = target: Cytochrome P450 2C19 (Homo sapiens) (UniProt P33261); assay: Cytochrome P450 Family 2 Subfamily C Member 19 (CYP2C19) small molecule antagonists: luciferase reporter qHTS assay (AID 1671197); further: nearly all actives have a fitted effect of over 65% in size; further: potency means the concentration at half of the fitted maximal effect
Chain of Cytochrome P450 2C19 (Homo sapiens) (P33261 whole entry, looked up): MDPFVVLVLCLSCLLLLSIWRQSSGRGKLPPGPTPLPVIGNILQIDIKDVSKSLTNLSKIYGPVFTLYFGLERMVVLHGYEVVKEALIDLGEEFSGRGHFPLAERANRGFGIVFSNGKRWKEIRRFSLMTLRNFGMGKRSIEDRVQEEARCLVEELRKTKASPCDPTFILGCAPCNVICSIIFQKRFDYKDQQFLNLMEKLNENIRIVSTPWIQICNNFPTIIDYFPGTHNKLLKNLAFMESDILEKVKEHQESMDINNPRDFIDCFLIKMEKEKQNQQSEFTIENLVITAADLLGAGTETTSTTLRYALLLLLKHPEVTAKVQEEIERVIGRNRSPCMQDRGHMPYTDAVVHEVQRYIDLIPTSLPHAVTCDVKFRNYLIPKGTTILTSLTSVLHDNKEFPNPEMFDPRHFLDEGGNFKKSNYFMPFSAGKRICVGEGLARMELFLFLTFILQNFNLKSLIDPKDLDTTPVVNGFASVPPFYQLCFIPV
Procedure, shortened: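 First, compounds are pinned into enzyme-substrate mix and held 10 min at room temperature. Second, NADPH regeneration solution is added and plates incubate 1 h at 37C. Third, detection reagent is added and luminescence read after 20 min.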

[9] = target: Cytochrome P450 2C9 (Homo sapiens) (UniProt P11712); assay: Cytochrome P450 Family 2 Subfamily C Member 9 (CYP2C9) small molecule antagonists: luciferase reporter qHTS assay (AID 1671198); further: nearly all actives have a fitted effect of over 50% in size; further: potency means the concentration at half of the fitted maximal effect
Chain of Cytochrome P450 2C9 (Homo sapiens) (P11712 whole entry, looked up): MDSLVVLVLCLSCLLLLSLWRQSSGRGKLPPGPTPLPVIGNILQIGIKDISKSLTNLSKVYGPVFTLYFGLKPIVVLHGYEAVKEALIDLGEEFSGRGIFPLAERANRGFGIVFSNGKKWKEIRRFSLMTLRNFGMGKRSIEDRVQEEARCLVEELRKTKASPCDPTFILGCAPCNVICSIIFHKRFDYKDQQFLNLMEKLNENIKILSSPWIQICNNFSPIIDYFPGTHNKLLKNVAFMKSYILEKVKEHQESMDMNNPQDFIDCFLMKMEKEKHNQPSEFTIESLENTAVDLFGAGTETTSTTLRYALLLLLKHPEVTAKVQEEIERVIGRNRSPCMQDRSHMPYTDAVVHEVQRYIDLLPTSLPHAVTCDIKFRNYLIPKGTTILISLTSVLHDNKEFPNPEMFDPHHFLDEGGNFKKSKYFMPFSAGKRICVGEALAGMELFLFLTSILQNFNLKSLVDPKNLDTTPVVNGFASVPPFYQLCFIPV
Procedure, shortened: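 Enzyme-substrate mix preincubated with compound 10 min at room temperature; reaction started with NADPH regeneration solution, 1 h 37C. Luminescent luciferin product read after 20 min detection reagent.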

[10] = target: Voltage-gated inwardly rectifying potassium channel KCNH2 (Homo sapiens) (UniProt Q12809); assay: Human Ether-a-go-go-Related Gene (hERG) channel small molecule antagonists: fluorescence cell-based qHTS assay (AID 1671200); further: nearly all actives have a fitted effect of over 50% in size; further: potency means the concentration at half of the fitted maximal effect
Chain of Voltage-gated inwardly rectifying potassium channel KCNH2 (Homo sapiens) (Q12809 whole entry, looked up): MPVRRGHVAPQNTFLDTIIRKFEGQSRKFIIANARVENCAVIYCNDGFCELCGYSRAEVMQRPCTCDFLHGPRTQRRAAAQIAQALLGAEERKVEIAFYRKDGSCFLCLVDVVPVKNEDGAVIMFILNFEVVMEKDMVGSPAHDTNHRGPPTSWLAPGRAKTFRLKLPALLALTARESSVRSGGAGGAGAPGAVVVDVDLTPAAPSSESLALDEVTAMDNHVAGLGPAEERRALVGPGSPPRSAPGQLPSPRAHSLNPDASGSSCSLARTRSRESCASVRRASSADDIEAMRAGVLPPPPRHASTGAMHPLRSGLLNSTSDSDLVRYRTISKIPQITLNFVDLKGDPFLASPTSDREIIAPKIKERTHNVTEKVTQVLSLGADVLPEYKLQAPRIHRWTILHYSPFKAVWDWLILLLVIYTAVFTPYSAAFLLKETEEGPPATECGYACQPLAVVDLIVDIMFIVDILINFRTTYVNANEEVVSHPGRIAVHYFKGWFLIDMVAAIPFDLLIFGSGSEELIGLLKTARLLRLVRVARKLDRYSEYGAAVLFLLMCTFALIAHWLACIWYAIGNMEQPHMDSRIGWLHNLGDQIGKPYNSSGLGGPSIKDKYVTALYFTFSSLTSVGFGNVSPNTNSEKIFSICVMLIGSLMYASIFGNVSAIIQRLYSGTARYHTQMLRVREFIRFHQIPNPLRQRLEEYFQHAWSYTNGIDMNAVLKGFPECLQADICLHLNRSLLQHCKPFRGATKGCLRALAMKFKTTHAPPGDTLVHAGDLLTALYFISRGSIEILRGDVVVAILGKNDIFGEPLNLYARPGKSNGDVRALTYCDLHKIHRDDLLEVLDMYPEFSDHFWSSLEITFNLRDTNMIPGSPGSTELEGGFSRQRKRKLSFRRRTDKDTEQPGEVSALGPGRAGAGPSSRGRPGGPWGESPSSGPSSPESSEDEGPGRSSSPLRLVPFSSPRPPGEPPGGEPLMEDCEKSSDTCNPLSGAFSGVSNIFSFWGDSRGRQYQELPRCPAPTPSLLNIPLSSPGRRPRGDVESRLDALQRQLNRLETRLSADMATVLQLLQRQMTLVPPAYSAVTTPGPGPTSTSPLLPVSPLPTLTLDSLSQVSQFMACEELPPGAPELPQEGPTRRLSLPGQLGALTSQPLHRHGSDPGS
Procedure, shortened: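 Measured: Tl+ flux via fluorescence (480/540 nm) in hERG-expressing U2OS cells after 1 h dye loading at room temperature.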

[11] = target: Cytochrome P450 1A2 (Homo sapiens) (UniProt P05177); assay: Cytochrome P450 Family 1 Subfamily A Member 2 (CYP1A2) small molecule antagonists: luciferase reporter qHTS assay (AID 1671199); further: nearly all actives have a fitted effect of over 50% in size; further: potency means the concentration at half of the fitted maximal effect
Chain of Cytochrome P450 1A2 (Homo sapiens) (P05177 whole entry, looked up): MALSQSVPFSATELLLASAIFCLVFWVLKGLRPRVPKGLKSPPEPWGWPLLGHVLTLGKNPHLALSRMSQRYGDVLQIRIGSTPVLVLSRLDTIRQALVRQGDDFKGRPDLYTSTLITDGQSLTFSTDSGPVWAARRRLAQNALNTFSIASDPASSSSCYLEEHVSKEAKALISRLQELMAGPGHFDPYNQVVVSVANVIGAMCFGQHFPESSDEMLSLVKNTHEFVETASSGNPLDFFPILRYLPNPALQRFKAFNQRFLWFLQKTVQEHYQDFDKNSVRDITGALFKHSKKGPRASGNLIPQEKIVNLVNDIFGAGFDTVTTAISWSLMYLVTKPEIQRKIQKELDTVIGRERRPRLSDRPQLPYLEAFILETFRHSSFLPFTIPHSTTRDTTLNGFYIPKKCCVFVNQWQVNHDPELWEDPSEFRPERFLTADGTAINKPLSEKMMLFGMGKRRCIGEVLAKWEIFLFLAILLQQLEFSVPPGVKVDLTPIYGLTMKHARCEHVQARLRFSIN
Procedure, shortened: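 Quantitative high-throughput format using the P450-Glo CYP1A2 system. Reaction initiated by NADPH regeneration solution, 1 h at room temperature, then stopped with detection reagent; luminescence measured 20 min later.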

[12] = target: Cytochrome P450 3A4 (Homo sapiens) (UniProt P08684); assay: Cytochrome P450 Family 3 Subfamily A Member 4 (CYP3A4) small molecule antagonists: luciferase reporter qHTS assay (AID 1671201); further: nearly all actives have a fitted effect of over 50% in size; further: potency means the concentration at half of the fitted maximal effect
Chain of Cytochrome P450 3A4 (Homo sapiens) (P08684 whole entry, looked up): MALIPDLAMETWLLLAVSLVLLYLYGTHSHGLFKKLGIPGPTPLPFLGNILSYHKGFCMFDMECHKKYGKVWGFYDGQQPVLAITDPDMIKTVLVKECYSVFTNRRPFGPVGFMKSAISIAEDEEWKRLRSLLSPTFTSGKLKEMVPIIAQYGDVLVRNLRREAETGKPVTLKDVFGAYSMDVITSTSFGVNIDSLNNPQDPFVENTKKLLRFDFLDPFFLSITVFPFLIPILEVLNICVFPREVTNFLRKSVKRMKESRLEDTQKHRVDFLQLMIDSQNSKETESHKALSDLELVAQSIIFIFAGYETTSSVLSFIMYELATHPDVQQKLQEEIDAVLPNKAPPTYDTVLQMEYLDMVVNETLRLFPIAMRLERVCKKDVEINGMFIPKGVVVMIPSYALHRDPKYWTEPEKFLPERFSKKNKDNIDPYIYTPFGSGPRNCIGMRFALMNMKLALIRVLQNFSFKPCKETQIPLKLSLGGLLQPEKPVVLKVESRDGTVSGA
Procedure, shortened: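 Setup: enzyme-substrate mix, compound pin transfer, 10 min RT. Reaction: NADPH regeneration solution, 1 h RT. Readout: detection reagent stops turnover, luminescence measured after 20 min, expressed in relative luminescence units.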

[13] = Caspase-3/7 induction in HepG2 cells by small molecules, qHTS cell viability counter screen (AID 1346981); further: series mostly up to about 92 µM; nearly all actives have a fitted effect of over 30% in size
Procedure, shortened: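 The parent HepG2 line is plated at 2,000 cells per well and rested 5 hr before compound pinning from DMSO stocks. Following a 16-hr treatment at 37 C, a fluorogenic live-cell substrate (CellTiter-Fluor) reports viability after 1 hr.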

[14] = Caspase-3/7 induction in CHO-K1 cells by small molecules, qHTS cell viability counter screen (AID 1346979); further: nearly all actives have a fitted effect of over 35% in size
Procedure, shortened: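 To flag cytotoxic compounds, treated CHO-K1 wild-type cells were given CellTiter-Fluor at 16hr and read fluorescently after 1hr at 37C; the caspase-3/7 luminescence was measured in these same wells.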
On the % scale 0 is the no-effect control and ±100 the full control effect.

Cc1ccsc1C(=CCCN1CCC[C@@H](C(=O)O)C1)c1sccc1C
inactive: Potency [1] | outcome [2] | Potency [3] | max activation [4] 2.87% | Potency [5] | Potency [6] | Potency [7] | Potency [8] | Potency [9] | Potency [10]

CN1CCN(C2=Nc3ccccc3Oc3ccc(Cl)cc32)CC1
inactive: Potency [1] | outcome [2] | max activation [4] -1.38% | Potency [6] | Potency [11]
active: Potency [3] 23.7 µM | Potency [5] 1.26 µM | Potency [7] 4.9 µM | Potency [8] 8.71 µM | Potency [10] 16.9 µM

O=Cc1ccc(O)c(O)c1O
inactive: Potency [1] | outcome [2] | Potency [3] | Potency [8] | Potency [11] | Potency [10] | Potency [12]

CCCCNC(=S)NCCCC
active: Potency [3] 34.4 µM | Potency [7] 1.42 µM | Potency [8] 79.6 µM | Potency [9] 71 µM | Potency [11] 44.8 µM | Potency [12] 31.7 µM
inactive: Potency [13] | Potency [10]

CCOC(=O)CS
active: Potency [8] 82 µM | Potency [11] 65.1 µM
inactive: Potency [14] | outcome [2] | Potency [13] | Potency [3] | Potency [10] | Potency [12]

CC(=O)O[C@H]1CC[C@@]2(C)C(=CC[C@@H]3[C@@H]2CC[C@]2(C)C(C(C)=O)=CC[C@@H]32)C1
inactive: Potency [14] | outcome [2] | Potency [13] | Potency [3] | Potency [7] | Potency [8] | Potency [9] | Potency [11] | Potency [10] | Potency [12]

OCC(CBr)(CBr)CBr
inactive: Potency [14] | outcome [2] | Potency [13] | Potency [7] | Potency [8] | Potency [11] | Potency [10] | Potency [12]

O=C(O)C(=O)Cc1c[nH]c2ccccc12
inactive: Potency [14] | outcome [2] | Potency [13] | Potency [10] | Potency [12]
active: Potency [3] 30.6 µM | Potency [7] 28.3 µM | Potency [8] 79.6 µM | Potency [9] 39.9 µM | Potency [11] 35.6 µM

CCCc1c2oc(C(=O)O)cc(=O)c2cc2c(=O)cc(C(=O)O)n(CC)c12
inactive: Potency [14] | outcome [2] | Potency [3] | Potency [7] | Potency [8] | Potency [9] | Potency [10] | Potency [12]

CN1CCN(C2=Nc3cc(F)ccc3Cc3ccccc32)CC1
active: Potency [5] 25.1 µM | Potency [6] 22.4 µM | Potency [7] 4.9 µM
inactive: Potency [14] | outcome [2] | Potency [3] | max activation [4] 2.35% | Potency [8] | Potency [9] | Potency [10]

CCCC1CCC(=O)O1 (configuration not stated)
inactive: Potency [14] | outcome [2] | Potency [13] | Potency [3] | Potency [7] | Potency [8] | Potency [9] | Potency [10] | Potency [12]

CC(C)=CCCC(C)CCOC=O (configuration not stated)
active: Potency [9] 71 µM | Potency [12] 35.6 µM
inactive: Potency [14] | outcome [2] | Potency [3] | Potency [7] | Potency [10]

Cc1c(N)cccc1N
active: Potency [7] 72.6 µM | Potency [9] 64.7 µM | Potency [11] 23 µM | Potency [12] 6.47 µM
inactive: Potency [14] | outcome [2] | Potency [13] | Potency [10]

CC/C=C\CCOC(=O)CCCCC
inactive: Potency [14] | outcome [2] | Potency [13] | Potency [3] | Potency [7] | Potency [9] | Potency [10] | Potency [12]

CCCCNc1cc(C(=O)O)cc(S(N)(=O)=O)c1Oc1ccccc1
inactive: Potency [14] | outcome [2] | Potency [13] | Potency [10]

CN1CCN(N)CC1
inactive: Potency [14] | outcome [2] | Potency [13] | Potency [3] | Potency [7] | Potency [8] | Potency [11] | Potency [10] | Potency [12]

Cc1ncc(CO)c(CN)c1O
inactive: outcome [2] | Potency [13] | Potency [3] | max activation [4] -1.2% | Potency [5] | Potency [6] | Potency [7] | Potency [11] | Potency [10] | Potency [12]

COC(=O)N[C@H](C(=O)N[C@@H](Cc1ccccc1)[C@@H](O)CN(Cc1ccc(-c2ccccn2)cc1)NC(=O)[C@@H](NC(=O)OC)C(C)(C)C)C(C)(C)C
active: Potency [8] 34.7 µM | Potency [9] 15.5 µM
inactive: Potency [14] | outcome [2] | Potency [13] | Potency [11] | Potency [10]

CCCCCCCCc1ccc(S(=O)(=O)O)cc1
inactive: Potency [14] | outcome [2] | Potency [3] | Potency [7] | Potency [8] | Potency [11] | Potency [10] | Potency [12]

NCCCN1CCN(CCCN)CC1
inactive: Potency [14] | outcome [2] | Potency [13] | Potency [3] | Potency [8] | Potency [9] | Potency [10] | Potency [12]

CC(=O)Nc1ccc(C)c(Cl)c1
active: Potency [8] 22.4 µM | Potency [11] 8.94 µM | Potency [12] 39.9 µM
inactive: Potency [14] | outcome [2] | Potency [13] | Potency [7] | Potency [9] | Potency [10]

CC(=O)OC(C)OC(C)=O
inactive: Potency [14] | outcome [2] | Potency [13] | Potency [3] | Potency [7] | Potency [8] | Potency [9] | Potency [10] | Potency [12]

CCCOc1ccc2c(c1)CC[C@@H]1[C@@H]2CC[C@]2(C)C(OC)CC[C@@H]12 (some centres not stated)
inactive: outcome [2] | Potency [13] | Potency [3] | Potency [10] | Potency [12]
active: Potency [7] 15.5 µM | Potency [9] 34.7 µM
